Laboratory results taken from the supplement of paper PMC6522484.
± gives the standard deviation of the averaged measurements.

Test system: HCT116
Test: cell viability (CellTiter-Glo) relative to plate median (fraction of plate median); higher = more viable cells
Conditions: 10 µM; treatment time 24 h; reporter: TCF4/Wnt
Summary of the method: (§1)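 Colorectal cancer cell lines carrying stably transduced lentiviral TCF/Wnt firefly luciferase reporters (7TFP or TCF4/Wnt) were plated in 384-well plates and treated 24 h later with kinase inhibitor library compounds at a final 10 µM for 24 h. Firefly luciferase or CellTiterGlo luminescence was read on parallel plates with a Tecan F500 reader. Signals were normalised per well to the plate median in webcellHTS2 (additive, no log transformation), and values are the mean of two independent replicates.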

Row | Compound | cell viability
1 | CCCCCCCCCCCCc1ccc(S(=O)(=O)Nc2nncs2)cc1 | 1.16 ± 0.035
2 | O=C1NC(=O)C(c2ccccc2[N+](=O)[O-])=C1Nc1ccc(O)c(Cl)c1 | 1.06 ± 0.05
3 | CNC(=O)c1cc(Oc2ccc(NC(=O)Nc3cc(C(C)(C)C)nn3-c3ccc4ncccc4c3)c(F)c2)ccn1 [DCC-2036 (Rebastinib)] | 0.985 ± 0.035

Test system: SW480
Test: as above
Conditions: 10 µM; treatment time 24 h; reporter: 7TFP
Summary of the method: as §1

Row | Compound | cell viability
4 | O=C(O)c1ccc(Nc2ncc3c(n2)-c2ccc(Cl)cc2C(c2c(F)cccc2F)=NC3)cc1 | 1.01 ± 0.055
5 | O=C(c1ccc(/C=C/c2n[nH]c3ccccc23)cc1)N1CCNCC1 | 1.09 ± 0.035
6 | Cc1[nH]c(/C=C2\C(=O)Nc3ccc(S(=O)(=O)N(C)c4cccc(Cl)c4)cc32)c(C)c1C(=O)N1CCN(C)CC1 | 1.06 ± 0.11
7 | Nc1cc(C(F)(F)F)c(-c2cc(N3CCOCC3)nc(N3CCOCC3)n2)cn1 | 1.105 ± 0.0071
8 | COC(=O)Nc1ccc(-c2nc(N3CCOCC3)c3cnn(C4CCN(Cc5cccnc5)CC4)c3n2)cc1 | 1.055 ± 0.0071
9 | Fc1cc(-c2cccc3ncc(-c4cnn(C5CCNCC5)c4)nc23)cc(F)c1CN1CCOCC1 | 1.05 ± 0.12
10 | COCC(=O)NC/C=C/c1ccc2ncnc(Nc3ccc(Oc4ccc(C)nc4)c(C)c3)c2c1 | 0.952 ± 0.059
11 | COc1cc2ncnc(Nc3cccc(Br)c3)c2cc1OC | 1.03 ± 0.071
12 | Nc1ccc(-c2ccc3ncc4ccc(=O)n(-c5cccc(C(F)(F)F)c5)c4c3c2)cn1 [Torin 2] | 1.11 ± 0.064
13 | Oc1cccc(-c2nc(N3CCOCC3)c3oc4ncccc4c3n2)c1 | 1.12 ± 0.05
14 | Cc1cccc(-c2[nH]c(C(C)(C)C)nc2-c2ccc3nccnc3c2)n1 | 0.853 ± 0.043
15 | Cc1ncc(-c2ccnc(Nc3ccc(S(C)(=O)=O)cc3)n2)n1C(C)C | 1.47 ± 0.05
16 | CN1CCN(c2nc(C3=C(c4c[nH]c5ccccc45)C(=O)NC3=O)c3ccccc3n2)CC1 [Sotrastaurin (AEB071)] | 0.914 ± 0.1
17 | C[C@@H](N)[C@H]1CC[C@H](C(=O)Nc2ccncc2)CC1 | 1.045 ± 0.0071
18 | CC(C)(C)c1cc(/C=C(\C#N)C(N)=S)cc(C(C)(C)C)c1O [Tyrphostin AG 879 (AG 879)] | 0.844 ± 0.018
19 | c1cncc(CN2CCC(n3ncc4c(N5CCOCC5)nc(-c5ccc6[nH]ccc6c5)nc43)CC2)c1 | 1.19 ± 0.078
20 | CCS(=O)(=O)c1cccc(-c2cc(C(=O)NC3CCN(C)CC3)c(C)c3[nH]c4ncc(C)cc4c23)c1 | 0.965 ± 0.026
21 | COC(=O)c1ccc2c(C(=Nc3ccc(N(C)C(=O)CN4CCN(C)CC4)cc3)c3ccccc3)c(O)[nH]c2c1 [BIBF1120 (Vargatef)] | 1.125 ± 0.0071
22 | C#Cc1cccc(Nc2ncnc3cc(OCCOC)c(OCCO)cc23)c1 [OSI-420 (Desmethyl Erlotinib)] | 0.987 ± 0.047
23 | Cc1csc(-c2nnc(Nc3ccc(Oc4ncccc4-c4ccnc(N)n4)cc3)c3ccccc23)c1 | 1.03 ± 0.059

Row | Compound | cell viability
24 | CCc1cc(Nc2nccc(-c3c(-c4ccc(OC)c(C(=O)Nc5c(F)cccc5F)c4)nc4ccccn34)n2)c(OC)cc1N1CCC(N2CCN(S(C)(=O)=O)CC2)CC1 | 0.974 ± 0.066
25 | CN1CCN(c2ccc3nc(-c4c(N)c5c(F)cccc5[nH]c4=O)[nH]c3c2)CC1 [Dovitinib (TKI-258)] | 1.02 ± 0.11
26 | c1ccc2c(-c3cnn4cc(-c5ccc(N6CCNCC6)cc5)cnc34)ccnc2c1 | 0.8895 ± 0.0064
27 | O=C1NC(=O)/C(=C\c2ccc3nccnc3c2)S1 | 0.854 ± 0.055
28 | COc1cc2nccc(Oc3ccc(NC(=O)NC4CC4)c(Cl)c3)c2cc1C(N)=O [E7080 (Lenvatinib)] | 0.966 ± 0.062
29 | CC(C)(C)c1cnc(CSc2cnc(NC(=O)C3CCNCC3)s2)o1 | 1.3 ± 0.099
30 | CCS(=O)(=O)Nc1ccc2c(c1)/C(=C(/Nc1ccc(CN3CCCCC3)cc1)c1ccccc1)C(=O)N2 [Hesperadin] | 0.873 ± 0.15
31 | CNC(=O)c1cc(Oc2ccc(NC(=O)Nc3ccc(Cl)c(C(F)(F)F)c3)c(F)c2)ccn1 [Regorafenib (BAY 73-4506)] | 1.13 ± 0.014
32 | CCc1cc2c(cc1N1CCC(N3CCOCC3)CC1)C(C)(C)c1[nH]c3cc(C#N)ccc3c1C2=O | 0.853 ± 0.033
33 | CCC[C@H](NC(=O)/C(C#N)=C/c1cccc(Br)n1)c1ccccc1 | 0.826 ± 0.11
34 | COc1cc2c(Nc3ccc(NC(=O)c4ccccc4)cc3)ncnc2cc1OCCCN1CCOCC1 | 1.11 ± 0.021
35 | O=C(NOCC(O)CO)c1cc(Br)c(F)c(F)c1Nc1ccc(I)cc1F (stereo not drawn) | 1.19 ± 0.028
36 | O=C(NC1CCNCC1)c1n[nH]cc1NC(=O)c1c(Cl)cccc1Cl | 1.31 ± 0.17
37 | CC[C@H](Nc1ncnc2[nH]cnc12)c1nc2cccc(F)c2c(=O)n1-c1ccccc1 | 0.996 ± 0.02
38 | C=CC(=O)Nc1ccc2ncnc(Nc3ccc(OCc4cccc(F)c4)c(Cl)c3)c2c1 | 1 ± 0.07
39 | COc1ccc(COc2cc3oc(=O)c4cc(C(C)O)ccc4c3cc2OC)cc1 (stereo not drawn) [Palomid 529] | 0.877 ± 0.044
40 | O=C(Nc1c[nH]nc1-c1nc2ccc(CN3CCOCC3)cc2[nH]1)NC1CC1 | 1.02 ± 0.14
41 | CCCCCCCCCCCCc1ccc(S(=O)(=O)Nc2nncs2)cc1 | 0.91 ± 0.016
42 | O=C1NC(=O)C(c2ccccc2[N+](=O)[O-])=C1Nc1ccc(O)c(Cl)c1 | 0.859 ± 0.072
43 | CNC(=O)c1cc(Oc2ccc(NC(=O)Nc3cc(C(C)(C)C)nn3-c3ccc4ncccc4c3)c(F)c2)ccn1 [DCC-2036 (Rebastinib)] | 1.08 ± 0.099
